Source: PubChem BioAssay
For part of these data: Potency and affinity values are given separately. The source made the active and inactive calls.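 Rule for the calls, unless noted: active = calcium signal cut by more than 3 SD below the full-agonist control yet still positive, in both repeats and the earlier primary screen; inactive = the rest.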

Experiments:
[1] = system: TRPC4 beta (transient receptor potential cation channel C4), mouse; experiment: activators of mouse TRPC4 channel, confirmation, cell-based, Fluo4 calcium, HEK293 TRPC4beta/mu-opioid, duplicates, 10 µM (AID 2426;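 active = fluorescence ratio normalized to control raised more than 50% in primary screen plus both repeat runs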;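 for activation: percent rise of integrated ratio over buffer wells lacking compound which define 0%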); details: Fluo4 calcium fluorescence, at 10 µM; active compounds read high
[2] = system: transient receptor potential cation channel C4 beta (TRPC4), mouse; experiment: activators of mouse TRPC4 channel, confirmation, cell-based, second round, Fluo4, HEK293 TRPC4beta/mu-opioid, 1 µM (AID 2461;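 active = primary screen active and over 50% activation in each of two duplicate runs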;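 for activation: 0% = wells without test compound as baseline of integrated fluorescence ratio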); details: Fluo4 calcium fluorescence, at 1 µM; active compounds read high
[3] = system: TRPC4 (transient receptor potential cation channel C4 beta), mouse; experiment: positive allosteric modulators of mouse TRPC4, confirmation, cell-based, second round, Fluo-4, HEK293 TRPC4beta/mu-opioid, 1 µM (AID 2554;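 active = primary screen hit whose fluorescence ratio, in both repeats, exceeds the weak agonist control mean by 3 SD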); details: DAMGO EC20, Fluo-4 calcium flux, at 1 µM; active compounds read high
[4] = system: TRPC4 beta (transient receptor potential cation channel C4), mouse; experiment: positive allosteric modulators of mouse TRPC4, confirmation, cell-based, Fluo-4, HEK293 TRPC4beta/mu-opioid (AID 2555;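 active = primary screen hit whose calcium fluorescence ratio, in both repeats, exceeds the weak agonist control mean by 3 SD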); details: DAMGO EC20, Fluo-4 calcium flux, at 10 µM; active compounds read high
[5] = target: Short transient receptor potential channel 4 (Mus musculus) (UniProt Q9QUQ5); experiment: inhibitors of mouse TRPC4 channel, confirmation, cell-based, Fluo4, HEK293 TRPC4beta/mu-opioid (AID 2636); details: DAMGO, Fluo4 calcium flux, at 10 µM; active compounds read high
Chain of Short transient receptor potential channel 4 (Mus musculus) (Q9QUQ5 whole entry, looked up): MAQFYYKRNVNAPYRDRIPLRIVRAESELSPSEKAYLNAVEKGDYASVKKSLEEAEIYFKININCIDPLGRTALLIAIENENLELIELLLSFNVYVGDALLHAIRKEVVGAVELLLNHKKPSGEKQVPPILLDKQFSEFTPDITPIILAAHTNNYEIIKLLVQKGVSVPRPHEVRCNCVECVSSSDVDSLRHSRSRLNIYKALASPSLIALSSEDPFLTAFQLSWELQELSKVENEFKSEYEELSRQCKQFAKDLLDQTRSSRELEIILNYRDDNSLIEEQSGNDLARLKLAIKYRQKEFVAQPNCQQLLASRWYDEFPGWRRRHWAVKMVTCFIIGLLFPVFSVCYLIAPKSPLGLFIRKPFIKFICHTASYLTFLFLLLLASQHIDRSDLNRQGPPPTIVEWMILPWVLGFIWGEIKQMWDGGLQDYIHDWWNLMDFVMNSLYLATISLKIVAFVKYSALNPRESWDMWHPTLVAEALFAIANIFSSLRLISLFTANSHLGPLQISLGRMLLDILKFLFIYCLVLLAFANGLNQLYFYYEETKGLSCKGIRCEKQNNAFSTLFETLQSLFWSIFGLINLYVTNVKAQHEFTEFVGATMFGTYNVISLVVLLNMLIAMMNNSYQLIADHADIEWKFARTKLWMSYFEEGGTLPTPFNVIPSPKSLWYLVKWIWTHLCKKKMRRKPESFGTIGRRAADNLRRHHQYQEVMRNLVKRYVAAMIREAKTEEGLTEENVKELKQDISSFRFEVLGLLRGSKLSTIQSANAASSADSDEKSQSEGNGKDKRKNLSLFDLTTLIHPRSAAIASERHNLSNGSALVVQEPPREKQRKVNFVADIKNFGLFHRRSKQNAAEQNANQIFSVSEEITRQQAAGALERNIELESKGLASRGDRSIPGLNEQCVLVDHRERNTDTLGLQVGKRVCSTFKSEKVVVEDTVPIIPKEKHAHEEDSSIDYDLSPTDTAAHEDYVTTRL

[6] = target: Short transient receptor potential channel 4 (Mus musculus) (UniProt Q9QUQ5); experiment: inhibitors of mouse TRPC4 channel, confirmation, cell-based, second round, Fluo4, HEK293 TRPC4beta/mu-opioid, 1 µM (AID 2637;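 active = calcium signal ratio cut to more than 3 SD under the fully stimulated control mean yet still positive, in both repeats and the primary screen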;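 for inhibition: percent of integrated ratio relative to wells lacking test compound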); details: Fluo4 calcium flux, DAMGO, at 1 µM; active compounds read high
[7] = target: Short transient receptor potential channel 4 (Mus musculus) (UniProt Q9QUQ5); experiment: TRPC4 positive allosteric modulators, dose response, cell-based, HEK293 TRPC4/mu-opioid, Fluo-4 calcium, EC20 DAMGO (AID 434941;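 active = earlier screen potentiator hit that boosts the TRPC4 ion channel at some dose, with a dose response; inactive = no potentiation, no dose response, or not a prior hit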;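 note: calcium entry triggered by an EC20 dose of DAMGO at the co-expressed mu-opioid receptor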)
[8] = target: Short transient receptor potential channel 6 (Mus musculus) (UniProt Q61143); experiment: inhibition of mouse TRPC6 channel, confirmation, selectivity assay for TRPC4 inhibitor project, cell-based, HEK293, membrane potential dye, duplicate (AID 434948;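 active = active in primary screen and both duplicates, each dropping signal beyond three positive-control SD with fluorescence still positive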); details: HEK293 TRPC6, membrane potential dye fluorescence, at 10 µM, stimulated with maximal-effect acetylcholine; active compounds read high
Chain of Short transient receptor potential channel 6 (Mus musculus) (Q61143 whole entry, looked up): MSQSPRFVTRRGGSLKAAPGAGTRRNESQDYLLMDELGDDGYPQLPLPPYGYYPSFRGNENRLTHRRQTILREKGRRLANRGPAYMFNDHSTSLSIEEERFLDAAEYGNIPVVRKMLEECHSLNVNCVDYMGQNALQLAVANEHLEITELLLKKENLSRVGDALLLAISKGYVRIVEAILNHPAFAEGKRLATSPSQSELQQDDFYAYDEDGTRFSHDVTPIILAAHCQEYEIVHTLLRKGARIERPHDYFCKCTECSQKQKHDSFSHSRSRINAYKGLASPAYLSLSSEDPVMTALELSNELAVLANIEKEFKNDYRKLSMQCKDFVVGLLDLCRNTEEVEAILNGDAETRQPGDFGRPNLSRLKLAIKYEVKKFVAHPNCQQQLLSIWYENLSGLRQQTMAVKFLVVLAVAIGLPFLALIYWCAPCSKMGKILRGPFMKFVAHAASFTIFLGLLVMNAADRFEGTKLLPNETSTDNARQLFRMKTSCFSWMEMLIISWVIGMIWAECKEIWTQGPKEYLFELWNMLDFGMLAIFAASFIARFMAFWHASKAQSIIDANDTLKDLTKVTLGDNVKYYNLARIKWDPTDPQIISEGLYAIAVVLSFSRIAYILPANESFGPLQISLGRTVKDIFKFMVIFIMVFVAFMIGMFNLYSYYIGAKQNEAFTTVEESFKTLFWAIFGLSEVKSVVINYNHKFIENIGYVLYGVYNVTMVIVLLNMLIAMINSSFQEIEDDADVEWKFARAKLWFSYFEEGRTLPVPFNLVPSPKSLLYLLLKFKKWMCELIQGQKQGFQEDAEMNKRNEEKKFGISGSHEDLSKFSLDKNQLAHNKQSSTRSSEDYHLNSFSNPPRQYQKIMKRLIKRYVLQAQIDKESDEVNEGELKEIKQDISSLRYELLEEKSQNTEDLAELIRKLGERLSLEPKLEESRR

[9] = target: Short transient receptor potential channel 6 (Mus musculus) (UniProt Q61143); experiment: activation of mouse TRPC6 channel, confirmation, selectivity assay for TRPC4 activator project, cell-based, HEK293, membrane potential dye, duplicate (AID 434950;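 active = membrane potential signal rise above negative control mean plus 3 SD in both duplicates, also active in the earlier TRPC4 screen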;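 for activation: 0% = buffer only wells and 100% = acetylcholine maximal-effect wells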); details: HEK293 TRPC6, membrane potential fluorescence, at 10 µM; active compounds read high
[10] = target: Short transient receptor potential channel 6 (Mus musculus) (UniProt Q61143); experiment: TRPC6 potentiation by TRPC4 potentiator hits, confirmation, selectivity assay for TRPC4 potentiator project, HEK293 cells, membrane potential dye, duplicate (AID 434952;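 active = compound raising the membrane signal above positive-control mean plus 3 SD in both repeats, and a primary screen hit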); details: HEK293 TRPC6, membrane potential dye fluorescence, at 10 µM, maximal acetylcholine added after compound; active compounds read high
[11] = target: Short transient receptor potential channel 4 (Mus musculus) (UniProt Q9QUQ5); experiment: calcium flux activators in TRPC4/5HT1a cells, counter-screen for TRPC4 activator project, cell-based, second counter screen, HEK293 TRPC4/5HT1a, Fluo-4 (AID 434977;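 active = calcium signal rise above buffer-control mean plus 5 SD in both duplicates, and also a hit in the primary screen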;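 for activation: plate controls were assay buffer for no effect and maximal serotonin response for full effect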); details: Fluo-4 calcium flux, at 10 µM; active compounds read high
[12] = calcium flux inhibitors in TRPC4/5HT1a cells, confirmation, counter-screen for TRPC4 inhibitor project, cell-based, second counter screen, HEK293 TRPC4/5HT1a, Fluo-4 (AID 434978;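 active = primary screen active whose calcium signal fell more than 3 SD beyond the full-serotonin control mean in both duplicate plates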;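 for outcome: serotonin given first at submaximal then at maximal dose after compound preincubation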); details: Fluo-4 calcium flux, at 10 µM, serotonin added to trigger calcium flux; active compounds read high
[13] = system: TRPC4 (mouse), co-expressed with 5HT1a in HEK293; experiment: calcium flux potentiators in TRPC4/5HT1a cells, confirmation, counter-screen for TRPC4 potentiator project, cell-based, second counter screen, HEK293 TRPC4/5HT1a, Fluo-4 (AID 434979;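 active = signal rise over 3 SD above mean of control wells given weak agonist, in both repeats and first screen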); details: Fluo-4 calcium flux, at 10 µM, serotonin added at its EC20 dose; active compounds read high
[14] = calcium flux activation in mu-opioid HEK293 cells, confirmation, counter-screen for TRPC4 activator project, cell-based, HEK293 mu-opioid receptor line (AID 449723;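 active = hit in primary screen, with calcium signal over 5 SD above buffer well mean in both duplicates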;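 note: counter screen cells carry the mu-opioid receptor alone and lack TRPC4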); details: Fluo-4 calcium fluorescence, at 10 µM; active compounds read high
[15] = calcium flux enhancement in mu-opioid HEK293 cells, confirmation, counter-screen for TRPC4 allosteric potentiator project, cell-based, HEK293 mu-opioid receptor line (AID 449724;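 active = calcium signal rise more than 3 SD above the low-dose agonist control mean, in both duplicate plates and the primary screen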); details: Fluo-4 calcium flux, at 10 µM, compound added before EC20 DAMGO stimulus; active compounds read high
[16] = target: Short transient receptor potential channel 4 (Mus musculus) (UniProt Q9QUQ5); experiment: mouse TRPC4 channel inhibitors, dose response, cell-based, HEK293 TRPC4/mu-opioid, Fluo-4 calcium (AID 434942;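 active = primary screen inhibitor hit that blocks the TRPC4 channel at some tested dose, yielding a dose curve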)
[17] = thallium flux activation in parental CHO cells, counter-screen for KCNQ1 potentiator project (AID 493006;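 active = duplicate-averaged activation above buffer control mean plus 5 SD of those controls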); details: parental CHO-K1 cells, FluxOR thallium flux, at 10 µM; active compounds read high
[18] = target: Potassium voltage-gated channel subfamily KQT member 1 (Homo sapiens) (UniProt P51787); experiment: KCNQ1 potassium channel potentiators, confirmation, FluxOR thallium flux, CHO cells, duplicates (AID 493007;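 active = potentiation averaged over duplicate wells exceeding buffer-only control mean by more than 3 SD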;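 for outcome: cells depolarized by a potassium plus thallium sulfate stimulus after compound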;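 for potentiation: 0% = buffer-only wells and 100% = R-L3 activator control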); details: KCNQ1 cell line, FluxOR thallium flux fluorescence, at 10 µM; active compounds read high, % of reference activator effect, buffer zero
Chain of Potassium voltage-gated channel subfamily KQT member 1 (Homo sapiens) (P51787 whole entry, looked up): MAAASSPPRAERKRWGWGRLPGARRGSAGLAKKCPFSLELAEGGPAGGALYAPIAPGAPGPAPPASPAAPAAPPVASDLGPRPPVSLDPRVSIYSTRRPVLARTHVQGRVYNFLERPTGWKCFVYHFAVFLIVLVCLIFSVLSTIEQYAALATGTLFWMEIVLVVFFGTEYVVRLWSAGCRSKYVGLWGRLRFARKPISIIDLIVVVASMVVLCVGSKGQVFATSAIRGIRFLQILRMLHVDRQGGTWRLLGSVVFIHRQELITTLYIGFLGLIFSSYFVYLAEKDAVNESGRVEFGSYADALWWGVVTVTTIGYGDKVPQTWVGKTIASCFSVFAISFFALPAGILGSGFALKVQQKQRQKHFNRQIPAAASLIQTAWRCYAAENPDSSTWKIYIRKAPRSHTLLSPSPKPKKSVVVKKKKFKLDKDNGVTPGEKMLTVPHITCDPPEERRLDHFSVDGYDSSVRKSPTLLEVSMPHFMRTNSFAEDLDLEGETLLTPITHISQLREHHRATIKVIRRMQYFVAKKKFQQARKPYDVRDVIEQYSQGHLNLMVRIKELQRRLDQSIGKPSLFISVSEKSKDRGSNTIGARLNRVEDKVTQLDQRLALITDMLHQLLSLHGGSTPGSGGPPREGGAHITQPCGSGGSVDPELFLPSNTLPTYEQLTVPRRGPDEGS

[19] = target: Potassium voltage-gated channel subfamily KQT member 2 (Rattus norvegicus) (UniProt O88943); experiment: rat KCNQ2 channel potentiation, selectivity assay for KCNQ1 potentiator project, KCNQ2-CHO-K1 cells (AID 493009;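 active = mean duplicate potentiation above the buffer control mean plus 5 SD of buffer wells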;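 note: assay conditions were tuned for KCNQ1 rather than KCNQ2 modulators; signal is max minus min fluorescence divided by baseline after thallium stimulus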); details: FluxOR thallium flux fluorescence, at 10 µM; active compounds read high, scaled: buffer 0, activator control 100
Chain of Potassium voltage-gated channel subfamily KQT member 2 (Rattus norvegicus) (O88943 whole entry, looked up): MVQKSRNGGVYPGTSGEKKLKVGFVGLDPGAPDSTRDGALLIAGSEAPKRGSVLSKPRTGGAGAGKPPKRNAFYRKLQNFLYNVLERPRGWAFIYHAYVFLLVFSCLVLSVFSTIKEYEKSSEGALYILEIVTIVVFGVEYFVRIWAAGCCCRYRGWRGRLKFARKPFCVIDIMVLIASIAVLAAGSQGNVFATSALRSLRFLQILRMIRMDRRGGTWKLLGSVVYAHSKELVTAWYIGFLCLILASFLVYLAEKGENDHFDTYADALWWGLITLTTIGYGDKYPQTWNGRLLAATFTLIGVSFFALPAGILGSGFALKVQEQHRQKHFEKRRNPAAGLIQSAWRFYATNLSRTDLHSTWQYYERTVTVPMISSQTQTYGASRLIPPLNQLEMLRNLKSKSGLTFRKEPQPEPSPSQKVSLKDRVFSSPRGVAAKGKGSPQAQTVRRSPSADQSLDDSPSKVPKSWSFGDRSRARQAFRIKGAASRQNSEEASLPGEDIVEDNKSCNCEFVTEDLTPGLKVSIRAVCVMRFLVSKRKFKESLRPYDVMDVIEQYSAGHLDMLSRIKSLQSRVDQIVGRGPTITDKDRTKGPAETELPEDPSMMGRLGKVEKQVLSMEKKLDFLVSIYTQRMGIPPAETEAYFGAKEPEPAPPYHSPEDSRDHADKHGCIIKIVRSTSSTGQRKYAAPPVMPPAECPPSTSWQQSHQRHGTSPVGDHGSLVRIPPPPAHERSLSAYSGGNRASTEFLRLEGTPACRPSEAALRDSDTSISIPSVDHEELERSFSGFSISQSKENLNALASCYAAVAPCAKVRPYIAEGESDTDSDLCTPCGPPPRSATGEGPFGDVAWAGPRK

[20] = target: Potassium voltage-gated channel subfamily KQT member 1 (Homo sapiens) (UniProt P51787); experiment: KCNQ1 channel current potentiators, confirmation, orthogonal assay for KCNQ1 potentiator project, IonWorks patch clamp, KCNQ1-CHO cells (AID 493184;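 active = current rise at least 3 SD above the untreated control mean in each of two repeat wells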); details: automated patch clamp current, at 10 µM; active compounds read high

Cc1ccc2c(nc3s/c(=C\c4ccc(-c5ccccc5C(=O)O)o4)c(=O)n32)c1C
active: activation [1] 232% | activation [9] 805% | activation [11] 182% | inhibition [12] 28.9% | activation [14] 203%
inactive: outcome [2] | outcome [3] | outcome [4] | outcome [5] | outcome [6] | outcome [7] | outcome [8] | outcome [10] | outcome [13] | outcome [15]

COc1ccc(C(CNC(=O)Cc2ccc3ccccc3c2)N(C)C)cc1 (stereo not given)
inactive: outcome [3] | outcome [4] | outcome [5] | outcome [7] | outcome [8] | outcome [10] | outcome [11] | outcome [12] | outcome [13] | outcome [14] | outcome [15]
active: activation [1] 171% | activation [2] 88% | inhibition [6] 98% | activation [9] 55.5%

CCOc1ccccc1N(CC(=O)N1CCOCC1)S(=O)(=O)c1ccccc1
active: activation [1] 155% | activation [9] 56.5% | activation [11] 94% | inhibition [12] 16% | activation [14] 74.4%
inactive: outcome [2] | outcome [3] | outcome [4] | outcome [5] | outcome [6] | outcome [7] | outcome [8] | outcome [10] | outcome [13] | outcome [15]

CN(C)C(CNC(=O)c1ccc2c(c1)S(=O)(=O)c1ccccc1C2=O)c1ccco1 (stereo not given)
inactive: outcome [2] | outcome [3] | outcome [4] | outcome [6] | outcome [7] | outcome [8] | outcome [9] | outcome [10] | outcome [13] | outcome [14] | outcome [15]
active: activation [1] 142% | inhibition [5] 67% | activation [11] 42.8% | inhibition [12] 29.5%

Cc1onc(-c2ccccc2)c1C(=O)NNC(=S)NC(=O)c1ccc(Cl)cc1Cl
active: activation [1] 274% | activation [2] 81% | activation [9] 28% | activation [11] 142% | activation [14] 96.9% | potentiation [18] 29.5%
inactive: outcome [3] | outcome [4] | outcome [5] | outcome [6] | outcome [7] | outcome [16] | outcome [8] | outcome [10] | outcome [12] | outcome [13] | outcome [15] | outcome [17] | outcome [19] | outcome [20]

COc1ccccc1NS(=O)(=O)c1cccc(C(=O)NC2CCN(Cc3ccccc3)CC2)c1
active: activation [1] 90% | inhibition [6] 72% | activation [9] 38.5%
inactive: outcome [2] | outcome [3] | outcome [4] | outcome [5] | outcome [7] | outcome [8] | outcome [10] | outcome [11] | outcome [12] | outcome [13] | outcome [14] | outcome [15]

COc1cc(OC)cc(C(=O)N[C@H](C(=O)OCC(=O)NC(C)c2ccccc2)C(C)C)c1 (stereo not given in full)
inactive: outcome [2] | outcome [3] | outcome [4] | outcome [5] | outcome [6] | outcome [7] | outcome [16] | outcome [8] | outcome [10] | outcome [12] | outcome [13] | outcome [15] | outcome [17] | outcome [18] | outcome [19] | outcome [20]
active: activation [1] 118% | activation [9] 36% | activation [11] 85.2% | activation [14] 45.3%

NC(=Nc1ccccc1)Nc1ccccc1
inactive: outcome [2] | outcome [3] | outcome [4] | outcome [5] | outcome [6] | outcome [7] | outcome [16] | outcome [8] | outcome [10] | outcome [12] | outcome [13] | outcome [15] | outcome [17] | outcome [18] | outcome [19] | outcome [20]
active: activation [1] 224% | activation [9] 51% | activation [11] 94.2% | activation [14] 64.1%

O=C(N/N=C/c1cccnc1)c1ccccc1OCc1ccc(Cl)cc1
inactive: outcome [1] | outcome [2] | outcome [3] | outcome [4] | outcome [7] | outcome [8] | outcome [9] | outcome [10] | outcome [11] | outcome [13] | outcome [14] | outcome [15]
active: inhibition [5] 98% | inhibition [6] 48% | inhibition [12] 42.7%

COc1cccc(-c2nn(-c3ccccc3)cc2CN(C)C(C)c2ccncn2)c1 (stereo not given)
inactive: outcome [1] | outcome [2] | outcome [3] | outcome [4] | outcome [6] | outcome [7] | outcome [8] | outcome [10] | outcome [11] | outcome [12] | outcome [13] | outcome [14] | outcome [15]
active: inhibition [5] 93% | activation [9] 41%
